Screening data (PubChem BioAssay)
G9a inh = G9a (human) methyltransferase inhibition; G9a H3K9 monomethylation, AlphaScreen, 2 h; Potency, µM (top dose mostly 102 µM), for the others: at the top dose activity, negative = inhibition, hits mostly inhibitors; 350,000 tested, 8.8% active; AID 504332; note: % is set by controls: 0 for no effect and ±100 for the full control effect; nearly all actives have a fitted effect of over 75% in size
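Step 1: enzyme (final 20 nM) with compound, 15 min RT. Step 2: substrate peptide 500 nM and SAM 20 uM, 2 h RT. Step 3: anti-H3K9me1 antibody and AlphaScreen beads, 10 min, then plate read.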
BAZ2B inh = BAZ2B (human) inhibition; Potency, µM (top dose mostly 114 µM), inactives show top-dose activity change, negative = inhibition, hits mostly inhibitors; 360,000 tested, 4.4% active; AlphaScreen BAZ2B-H3K14Ac peptide displacement; note: % is set by controls: 0 for no effect and ±100 for the full control effect; nearly all actives have a fitted effect of over 60% in size
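Compounds, titrated to a top concentration of 110 uM, were incubated 30 min at room temperature with preformed BAZ2B/acetyl-K14 H3 peptide complex (50 nM each). Proximity signal was measured by AlphaScreen after 20 min with beads.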
JMJD2A Tudor inh = inhibitors of human JMJD2A Tudor domain; AlphaScreen JMJD2A-Tudor / H3K4me3 peptide binding; AID 504339; 390,000 tested, 4.4% active; O75164; Potency, µM (series often up to 114 µM), for inactives: top-dose activity change, negative = inhibition, usual class: inhibitors; note: % is set by controls: 0 for no effect and ±100 for the full control effect; nearly all actives have a fitted effect of over 50% in size
Sfp PPTase inh = inhibitors of Bacillus subtilis Sfp phosphopantetheinyl transferase; Q9F4F7; Potency, µM, without a hit: largest response in the series, negative = inhibition, hits mostly inhibitors; 310,000 tested, 3.5% active; AID 1490; Biochemical Sfp PPTase activity, qHTS;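 note: the enzyme is Sfp with the accession as filed and its product quenches rhodamine fluorescence; 0% = enzyme reaction without inhibitor and -100% = no enzyme wells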
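With Hepes-Na pH 7.6 buffer containing 10 mM MgCl2, Sfp (15 nM) modified BHQ-2-YbbR (12.5 uM) using rhodamine-CoA (5 uM). Two reads 30 minutes apart at 525/598 nm yielded each well's rate.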
HP1b binding inh = blocks HP1-beta chromodomain binding to methylated histone tails; 390,000 tested, 0.56% active; AlphaScreen HP1-beta / biotin-H3K9me3 peptide binding; AID 540317; Potency, µM (series often up to 114 µM), inactives show at the top dose activity change, negative = inhibition, hits mostly inhibitors; note: nearly all actives have a fitted effect of over 70% in size
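Compound inhibition of the preformed complex between 50 nM HP1-beta and 50 nM biotinylated H3K9me3 peptide was read by AlphaScreen. Buffer was PBS pH 7.4 with 0.01% Tween-20. Incubations ran 30 min at room temperature, with 10 ug/mL donor/acceptor beads.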
The depositor's hits bear a star; [ ] = another dose, or the depositor's remark. This is a sample that favours compounds with a hit; in the whole collection about 12% have one here. Calls come from the whole dose curve; as a rule, active = well fitted curve in the direction sought with a large enough effect; inconclusive = small, poorly fitted or top-dose-only effect, or another doubt; inactive = no such curve, though single readings can be large; an effect the other way counts as inactive or inconclusive. Potency is the fitted concentration of half-maximal effect.

Results for COc1ccc(S(=O)(=O)N2CCCCC2)cc1NC(=O)CCCNC(=O)c1ccc(Cl)cc1 ?
G9a inh: inconclusive; BAZ2B inh: 1%; JMJD2A Tudor inh: -25%; HP1b binding inh: 14%

How did COc1cc(S(=O)(=O)NCCc2ccc3c(c2)OCO3)ccc1-n1cnnn1 do in these assays?
G9a inh: 56µM*; BAZ2B inh: -7%; JMJD2A Tudor inh: -9%; Sfp PPTase inh: 3%; HP1b binding inh: 11%

How did C#CCOCCOCCOCCNc1nc(OC)nc(N2CCN(C(=O)[C@H](CCC(=O)O)n3cc(C(N)CO)nn3)CC2)n1 (some centres undefined) do in these assays?
G9a inh: -6%[2.33 µM]; BAZ2B inh: 79µM*; JMJD2A Tudor inh: 79µM*; HP1b binding inh: -12%

Results for CN1CCc2c(sc3c2C(=O)NC(c2ccc4c(c2)OCO4)N3)C1 (centres undefined) ?
G9a inh: 0%[12.7 µM]; BAZ2B inh: -26%; JMJD2A Tudor inh: -14%; Sfp PPTase inh: inconclusive; HP1b binding inh: 8%

How did c1csc(CNCCCN2CCOCC2)c1 do in these assays?
G9a inh: inconclusive; BAZ2B inh: -8%; JMJD2A Tudor inh: -10%; Sfp PPTase inh: 17%; HP1b binding inh: 24%

Results for Cc1ccc(S(=O)(=O)N2[C@@H](c3ccc(C(C)(C)C)cc3)C(C(=O)O)=CC[C@H]2c2ccc(C(C)C)cc2)cc1 ?
JMJD2A Tudor inh: 79µM*; HP1b binding inh: 9%

How did COc1ccc(NC(=O)CSc2nc3ccc(Nc4nc(N5CCOCC5)nc(N5CCOCC5)n4)cc3s2)cc1 do in these assays?
G9a inh: inconclusive; BAZ2B inh: -7%; JMJD2A Tudor inh: -12%; Sfp PPTase inh: -28%; HP1b binding inh: 58%

What do the screens show for `Cc1ccc(C)c(S(=O)(=O)N/N=C/c2cccnc2)c1`?
G9a inh: inconclusive; BAZ2B inh: -1%; JMJD2A Tudor inh: -25%; Sfp PPTase inh: -9%; HP1b binding inh: 37%

Results for Cc1nn(C)cc1S(=O)(=O)Nc1ccc2c(c1)OCCO2 ?
G9a inh: -9%; BAZ2B inh: 1%; JMJD2A Tudor inh: -2%[11.4 µM]; Sfp PPTase inh: 14%; HP1b binding inh: 37%

How did COc1cc2nc(N(C)CCCNC(=O)[C@@H]3CCCO3)nc(N)c2cc1OC do in these assays?
G9a inh: 11%[21.5 µM]; Sfp PPTase inh: -21%

Results for COC(=O)c1c(NC(=O)COc2cc(C)c(Cl)c(C)c2)sc2c1CCCC2 ?
G9a inh: 7.1µM*; BAZ2B inh: 24%; JMJD2A Tudor inh: -15%; HP1b binding inh: inconclusive

How did COc1ccc(C2CC(=O)C3=C(C2)NC(C)=C(C#N)C3c2ccc(N(C)C)cc2)cc1 (centres undefined) do in these assays?
G9a inh: 13µM*; BAZ2B inh: inconclusive; JMJD2A Tudor inh: inconclusive; Sfp PPTase inh: 2%; HP1b binding inh: inconclusive

How did Cc1cccc(C)c1NC(=O)CN(C)C(=O)c1ccc(N2C(=O)CCC2=O)cc1 do in these assays?
G9a inh: inconclusive; BAZ2B inh: 11%; JMJD2A Tudor inh: -11%; HP1b binding inh: 26%

What do the screens show for `CCCN1C(=O)c2cc(C(=O)Nc3ccc(OC)cc3OC)ccc2C1Nc1ccc(OC)cc1OC` (centres undefined)?
G9a inh: 22µM*; BAZ2B inh: inconclusive; JMJD2A Tudor inh: 28µM*; Sfp PPTase inh: 7%; HP1b binding inh: -20%

Results for CCC(C)(C)C(=O)Nc1ncc(S(=O)(=O)c2ccc([N+](=O)[O-])cc2)s1 ?
G9a inh: 50µM*; BAZ2B inh: inconclusive; JMJD2A Tudor inh: -35%; Sfp PPTase inh: -6%; HP1b binding inh: -20%

Results for COCCCNC(=O)C(C#N)c1nc2ccccc2nc1N1CCCC1 (centres undefined) ?
G9a inh: 40µM*; BAZ2B inh: inconclusive; JMJD2A Tudor inh: -6%; Sfp PPTase inh: -24%; HP1b binding inh: 34%

How did Cc1c(C(=O)c2ccccc2)c2ccccn2c1CCC#N do in these assays?
G9a inh: inconclusive; BAZ2B inh: -37%; JMJD2A Tudor inh: -9%[11.4 µM]; Sfp PPTase inh: 14%; HP1b binding inh: 54%

How did CCn1c2ccccc2c2cc(NC(=O)CSc3nccc(=O)[nH]3)ccc21 do in these assays?
G9a inh: 35µM*; BAZ2B inh: -37%; JMJD2A Tudor inh: -27%; Sfp PPTase inh: 13%; HP1b binding inh: 7%
